# Laboratory results published in PubChem BioAssay AID1259374 (The Scripps Research Institute Molecular Screening Center, 2018).
# Hit rate of the full screen: of about 650,000 compounds, about 5,900 (0.91%) were called active. The sample holds actives, similar compounds and a random draw of the others, so the mix is not that of the screen. Values without a mark were called inactive. Cut-off read from the data, not from the text of the source: active = inhibition above about 50%; inactive = the rest.
# Molecular target: Microphthalmia-associated transcription factor (Homo sapiens) (UniProt O75030)
# Experiment: MITF inhibitors, primary screen, biochemical, AlphaScreen, human (AID 1259374);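 note: 0% = vehicle wells with protein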
# Details: AlphaScreen MITF homodimerization, bead proximity signal; at 2.6 µM; stronger effect = higher value
# Sequence of Microphthalmia-associated transcription factor (Homo sapiens) (O75030 whole entry, looked up): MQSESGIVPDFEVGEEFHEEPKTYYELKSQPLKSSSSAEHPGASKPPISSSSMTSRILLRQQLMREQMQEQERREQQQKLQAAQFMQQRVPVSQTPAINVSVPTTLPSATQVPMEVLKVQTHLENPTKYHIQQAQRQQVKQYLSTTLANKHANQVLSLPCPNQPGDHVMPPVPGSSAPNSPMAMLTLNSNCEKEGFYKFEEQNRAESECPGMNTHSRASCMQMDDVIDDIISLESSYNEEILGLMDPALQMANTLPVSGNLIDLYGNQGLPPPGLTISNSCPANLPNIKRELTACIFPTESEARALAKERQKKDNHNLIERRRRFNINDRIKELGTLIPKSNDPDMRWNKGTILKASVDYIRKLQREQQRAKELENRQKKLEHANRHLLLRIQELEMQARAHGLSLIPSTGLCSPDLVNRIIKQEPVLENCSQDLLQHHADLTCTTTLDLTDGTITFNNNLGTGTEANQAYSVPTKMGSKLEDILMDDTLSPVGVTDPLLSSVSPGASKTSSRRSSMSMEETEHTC
row,SMILES,inhibition
1,O=C1N[C@H](Cc2ccccc2)C(=O)N2CCN(C(=O)Oc3ccccc3)C[C@H]12,-5.43%
2,CC(=O)c1ccc(N2CN=C3SCC(=O)N3C2)cc1,9.73%
3,N#C/C(=C/c1ccc(-c2ccc(F)cc2)o1)C(=O)N1CCCCC1,-2.65%
4,COc1cc(C(=O)Nc2cnc(NC(=O)c3ccccc3)cc2C)cc(OC)c1OC,12.9%
5,Oc1c(CN2CCCC2)cc(COCc2ccccc2)c2cccnc12,74.4% (active)
6,O=C(O)CCCCC1SCC2NC(=O)NC21O (stereo not drawn),115% (active)
7,Cc1ccc(C(c2cc(Cl)c3cccnc3c2O)N2CCN(c3ccccn3)CC2)cc1 (stereo not drawn),-1.76%
8,O=C(c1ccccc1)N1CCN(C2CCCC2)CC1,52.8% (active)
9,Cc1ccc(/C=C2\SC(=S)N(c3cccc(O)c3)C2=O)o1,13.4%
10,Fc1ccccc1OCCCCn1cncn1,20.2%
11,Cc1cc(NC(=O)c2ccco2)ncc1NC(=O)c1cnccn1,6.96%
12,CCC(C)C(=O)NCc1nnc2n1CCN(Cc1cccnc1)CC2 (stereo not drawn),0.14%
13,COc1cc(CN2CCCC(CO)C2)c([N+](=O)[O-])cc1OC (stereo not drawn),12.4%
14,CCOC(=O)c1[nH]c(COC(C)=O)c(CCC(=O)OC)c1C,-19.8%
15,COC(=O)CCS(=O)(=O)c1ccc(C(=O)O)cc1N,-6.29%
16,COc1ccc(C2C(C(C)=O)=C(C)N=C3SCC(=O)N32)c(OC)c1 (stereo not drawn),63.8% (active)
17,Cc1c(Cl)cccc1NC(=O)c1cc(S(=O)(=O)N2CCC(C)CC2)ccc1F,1.77%
18,Cc1ccc(C23CC4CC(CC(C(=O)NCC(=O)NN)(C4)C2)C3)cc1,-4.06%
19,O=C1c2ccccc2C(O)N1Cc1ccccc1 (stereo not drawn),3.72%
20,Cc1ccc(S(=O)(=O)N2CCN(Cc3ccc(F)cc3)CC2)cc1,49.5%
21,CCOC(=O)c1c(NC(=O)C(C)Sc2nnc(CNC(=O)c3ccc(C)c([N+](=O)[O-])c3)n2CCc2ccccc2)sc2c1CCC2 (stereo not drawn),-9.22%
22,CCOc1cccc(C2C(C(=O)OCCOc3ccccc3)=C(C)NC3=C2C(=O)CCC3)c1 (stereo not drawn),59.2% (active)
23,COC(=O)c1sc2nc(C)[nH]c(=O)c2c1C,-2%
24,CC(C)(C)NCCOCCOc1ccc(I)cc1,40.6%

row,SMILES,inhibition
1,Cc1ccc(Cl)c(OCCCCN2CCNCC2)c1,41.9%
2,CCOc1ccc(C(=O)Nc2cccc(-c3nc4cc(C)cc(C)c4o3)c2)cc1[N+](=O)[O-],8.35%
3,COc1ccccc1C1CN(Cc2ccc(NC(C)=O)s2)Cc2ccccc2O1 (stereo not drawn),1.08%
4,CCCNC(=O)Cc1ccc(-n2c(=O)c3ccccc3n(CC(=O)NC3CCCCC3)c2=O)cc1,-13.8%
5,C=CCN(CC=C)CCCOc1ccc([N+](=O)[O-])c(C)c1,22.8%
6,OC[C@@H]1CCCN1Cc1nc(-c2ccccn2)no1,7.1%
7,O=C(NCc1ccco1)c1ccc2c(c1)C(=O)N(Cc1cccnc1)C2=O,-3.01%
8,Cc1ccc(C)c(OCCN2CCOCC2)c1C,54.9% (active)
9,CCOCCOC(=O)C1=C(C)NC(=O)NC1c1ccccc1 (stereo not drawn),2.55%
10,O=C1CCc2ccc(OCc3ccccc3F)cc21,12.2%
11,Cc1ccc(C(C)C)c(OCC#CCN2CCNCC2)c1,77.2% (active)
12,CCN(CC)c1ccc(NC(=O)CCc2nnc3ccc(N4CCCCC4)nn23)c(C)c1,15.7%
13,COc1ccc(C(=O)Oc2ccc3c(c2)C(C)=CC(C)(C)N3C(=O)c2ccc(OC)cc2)cc1,8.97%
14,CCOc1cccc(/C=N/NC(=O)c2ccc(C)nc2)c1O,49.4%
15,COC(=O)c1ccc(C2Nc3c(C(=O)OC)cccc3C3C=CCC32)cc1 (stereo not drawn),4.19%
16,CCOc1ccc(OCCN2CCNCC2)cc1,12.2%
17,Fc1ccc(-c2cccc3ccc(N4CCN(c5ncccn5)CC4)nc23)cc1,2.86%
18,c1ccc(-n2cc(CN3CCOCC3)c(-c3ccc4c(c3)OCCO4)n2)cc1,61.7% (active)
19,COc1ccc(NC(=O)C2(N(C)C(=O)Cn3nnnc3N)CCCCC2)cc1,5.13%
20,CCOC(=O)c1ccc(Nc2ncnc3c2cnn3-c2ccccc2)cc1,15.3%
21,Cc1ccc(S(=O)(=O)N(CCC(=O)NCC2CCCO2)Cc2c(Cl)cccc2Cl)cc1 (stereo not drawn),-0.49%
22,CC(=O)C1=C(O)C(=O)N(CCCN(C)C)C1c1ccc(Br)cc1 (stereo not drawn),4.38%
23,Cc1ccc(NC(=O)C2C3NC(=S)N(c4ccc(F)cc4)C2(C)Oc2ccc(Br)cc23)c(C)c1 (stereo not drawn),8.95%
24,CCOC(=O)c1sc(NC(=O)c2ccc(S(=O)(=O)N3CCc4ccccc43)cc2)nc1-c1ccccc1,15.2%

row,SMILES,inhibition
1,COc1ccc(Br)cc1CN1CCN(CCOCCO)CC1,66.6% (active)
2,COc1ccc(OC)c(CN2CCN(Cc3ccccc3OC)CC2)c1,65.1% (active)
3,c1ccc2c(-c3nc(Nc4ccc(N5CCOCC5)cc4)c4ncn(C5CCCCC5)c4n3)csc2c1,1.65%
4,O=[N+]([O-])c1ccccc1CN1CCN(Cc2ccccc2C(F)(F)F)CC1,67.3% (active)
5,NC(=O)CC[C@H](NC(=O)c1ccc(F)cc1)C(=O)OCC(=O)c1ccccc1,1.49%
6,COc1cc(CN2CCN(Cc3ccccc3Br)CC2)cc(OC)c1,89.3% (active)
7,O=S(=O)(/C=C/c1ccccc1)N1CCN(CCc2ccncc2)CC1,3.78%
8,O=C1NC2(CCCCC2)N(C(=O)c2ccc(Cl)cc2)C2=C1CCCC2,9.62%
9,CC(=O)N1CCN(Cc2ccc3c(c2)CN(C(=O)c2cccc(N(C)C)c2)CCO3)CC1,1.41%
10,CCOC(=O)c1cc(-c2ccc(O)c(OC)c2)no1,-12.8%
11,Cc1ccc(CN2CCN(Cc3ccncc3)CC2)cc1,77.5% (active)
12,COc1ccc(NC2c3cccc4cccc(c34)C2NS(=O)(=O)c2ccccc2)cc1 (stereo not drawn),23.3%
13,Cc1ccccc1-n1nc2c(c1NC(=O)C(C)Oc1ccccc1)CSC2 (stereo not drawn),10.4%
14,COc1ccccc1N1CCN(S(=O)(=O)c2ccccc2[N+](=O)[O-])CC1,-2.42%
15,O=C1O/C(=C(\c2cccc3ccccc23)[N+](=O)[O-])c2ccccc21,7.98%
16,c1ccc(-c2ccc(OCCCNCCN3CCOCC3)cc2)cc1,-7.58%
17,c1cncc(CCNc2ccc3ncc(-c4cc5ccccc5o4)n3n2)c1,54.6% (active)
18,Cc1nc2c(ccc3nc(NC(=O)c4ccc([N+](=O)[O-])o4)sc32)s1,-9.59%
19,O=C(NCc1ccc(Cl)cc1)C1CCN(c2nnnn2-c2ccccc2)CC1,5.24%
20,CCOc1ccc(CN2CCCC(C(=O)N(C)Cc3ccccc3)C2)cc1 (stereo not drawn),45.6%
21,CC(=O)NC(CC(C)C)C(=O)NC(C(=O)OCc1ccccc1)C(C)C (stereo not drawn),11.1%
22,O=C(CC1OC(=O)c2ccccc21)OCC(=O)c1ccc(F)cc1 (stereo not drawn),18.3%
23,COc1cccc(CN2CCOCC2)c1OC,-5.85%
24,CC[C@@H]1NC(=O)[C@H]2CN(C(=O)c3cccs3)CCN2C1=O,14.5%

row,SMILES,inhibition
1,COc1ccc(CN2CCN(C3CCC(C)CC3)CC2)c(OC)c1OC (stereo not drawn),63.1% (active)
2,COc1ccc(CNCc2cccc(F)c2)c(OC)c1,17.1%
3,CC(C)C(Nc1nc(N2CCC[C@H]2C(=O)O)ccc1[N+](=O)[O-])C(=O)O (stereo partly drawn),4.19%
4,C[C@@H](OCc1ccccc1)[C@@H]1NC(=O)[C@H]2CN(C(=O)Nc3cccc(F)c3)CCN2C1=O,75.3% (active)
5,CC(C)C(c1nnnn1C(C)C)N1CCN(c2ccccc2F)CC1 (stereo not drawn),7.59%
6,O=C(C1CCN(c2nc3ccccc3n3cccc23)CC1)N1CCN(c2ccccn2)CC1,10.7%
7,CCOc1cc(/C=N/O)ccc1OCc1cccc(F)c1,9.06%
8,Cc1ccc(-c2c(C(=O)O)nnn2-c2nonc2N)cc1,3.35%
9,O=S(=O)(c1ccc(Br)cc1Cl)N1CCN(CCc2ccncc2)CC1,75.3% (active)
10,CCOC(=O)N1CCC(N(CCN(C)C)C(=S)Nc2cccc(F)c2)CC1,-2.5%
11,Cc1ccc(NC(=O)CSCC(=O)Nc2ccccc2F)cc1C,4.24%
12,O=C(CCN1C(=O)C2CCCCC2C1=O)N1CCc2c(nc(N3CCCC3)[nH]c2=O)C1 (stereo not drawn),-0.41%
13,CCOc1ccc(-c2cc(N)n(S(=O)(=O)c3ccc(C)cc3)n2)cc1,-6.9%
14,COc1ccccc1CN1CCN(S(=O)(=O)c2ccc([N+](=O)[O-])cc2)CC1,39.9%
15,O=C(Nc1cccc(-c2nc3cccnc3s2)c1)C(F)(F)F,-3.61%
16,COc1ccc(CN2CCN(Cc3ccccc3C(F)(F)F)CC2)cc1OC,75.6% (active)
17,CC1=CCC(C(=O)O)(C(=O)N/N=C/C2=C(O)CC(C)(C)CC2=O)CC1c1ccccc1 (stereo not drawn),45.2%
18,Cc1ccc(NC(=O)c2cc3n(n2)C(C(F)(F)F)CC(c2ccc(Cl)c(Cl)c2)N3)cc1C (stereo not drawn),12.4%
19,CCCCC(=O)Nc1nc(-c2ccc(I)cc2)cs1,-1.42%
20,Cc1ccc(C)c(N2CCN(Cc3nnnn3Cc3ccc(F)cc3)CC2)c1,13.1%
21,Cc1ccc(Cl)c(OCCn2cnc3ccccc3c2=O)c1,10.1%
